Source: the antibiotic and cytotoxicity screens of Wong et al. (2023)
The whole screen tested about 39,000 compounds, of which about 3,300 (8.5%) were called active. The list comes from a sample in which actives are over-represented; it also holds similar structures and randomly drawn compounds.

System: HepG2
Assay: cytotoxicity call (relative viability < 0.9)
Conditions: 10 µM

SMILES | cytotoxicity call
COc1ccc(S(=O)(=O)Nc2ccc3c(c2)C(=O)N([C@@H](C)CO)C[C@H](C)[C@@H](CN(C)S(=O)(=O)c2ccccc2)O3)cc1 | inactive
C[C@H]1CN([C@@H](C)CO)C(=O)c2cccc(NC(=O)Nc3cccc4ccccc34)c2O[C@H]1CN(C)C(=O)Nc1ccc(C(F)(F)F)cc1 | active
Cc1cc(C(=O)Nc2cccc3c2O[C@@H](CN(C)C(=O)Nc2ccc4c(c2)OCO4)[C@H](C)CN([C@H](C)CO)C3=O)n(C)n1 | inactive
C[C@@H]1CN([C@H](C)CO)C(=O)c2cc(NC(=O)CCCN(C)C)ccc2O[C@@H](C)CCCCO[C@@H]1CN(C)Cc1ccc(C(F)(F)F)cc1 | inactive
C[C@H](CO)N1C[C@H](C)[C@H](CN(C)Cc2ccc(C(F)(F)F)cc2)Oc2ccc(NC(=O)CCCCCC(=O)Nc3ccccc3N)cc2CC1=O | active
COc1cc2ccc(=O)oc2c(O[C@H]2O[C@@H](CO)[C@@H](O)[C@@H](O)[C@@H]2O)c1O | inactive
C[C@@H]1CCCCO[C@@H](CN(C)S(C)(=O)=O)[C@H](C)CN([C@H](C)CO)C(=O)c2cc(NS(=O)(=O)c3cn(C)cn3)ccc2O1 | inactive
C[C@H]1CN([C@@H](C)CO)S(=O)(=O)c2ccc(C#Cc3ccccc3)cc2O[C@@H]1CN(C)C(=O)CN(C)C | inactive
OCCNC(=S)Nc1ccccc1 | inactive
C[C@@H]1CN([C@H](C)CO)C(=O)c2cccc(NC(=O)C3CCOCC3)c2O[C@H]1CN(C)S(=O)(=O)c1cccs1 | inactive
C[C@@H]1CCCCO[C@H](CN(C)CC2CCCCC2)[C@H](C)CN([C@@H](C)CO)C(=O)c2cc(NC(=O)Cc3ccccc3)ccc2O1 | inactive
C[C@@H]1CN([C@H](C)CO)C(=O)c2cc(NC(=O)Nc3ccc(F)cc3)ccc2O[C@@H]1CN(C)Cc1ccc(C(F)(F)F)cc1 | inactive
C[C@H](CO)N1C[C@H](C)[C@@H](CN(C)C(=O)c2ccccn2)Oc2cc(C#Cc3ccccc3)ccc2S1(=O)=O | inactive
CN(C(=O)c1ccc(Cl)c(N2C(=O)CCS2(=O)=O)c1)[C@H]1CCS(=O)(=O)C1 | inactive
C[C@@H]1CN([C@@H](C)CO)C(=O)c2c(c3ccccc3n2C)-c2ccccc2CO[C@@H]1CN(C)C(=O)Nc1ccc(F)cc1 | inactive
CCS(=O)(=O)N1CCC(C(=O)N(C)C)CC1 | inactive
COc1ccc(NC(=O)Nc2ccc3c(c2)C(=O)N([C@@H](C)CO)C[C@@H](C)[C@@H](CN(C)S(=O)(=O)c2ccc(F)cc2)OCCCC[C@@H](C)O3)cc1 | inactive
C[C@@H]1CN([C@H](C)CO)C(=O)c2cccc(NC(=O)NC3CCCCC3)c2O[C@@H]1CN(C)Cc1ccc(Cl)c(Cl)c1 | inactive
CC(C)(C)c1ccc(NC(=O)N[C@H]2CCCc3ccccc32)cc1 | active

SMILES | cytotoxicity call
C[C@@H]1CN([C@H](C)CO)C(=O)c2cccc(NC(=O)Nc3cccc4ccccc34)c2O[C@H]1CN(C)C(=O)Nc1ccc(F)cc1 | inactive
COC(=O)Nc1nc2cc(C(=O)c3ccc(F)cc3)ccc2[nH]1 | active
COc1ccc(CN(C)C[C@@H]2OCCCC[C@H](C)Oc3ccc(NC(=O)Nc4ccc(F)cc4)cc3C(=O)N([C@@H](C)CO)C[C@@H]2C)cc1 | active
COc1ccc(S(=O)(=O)Nc2ccc3c(c2)C(=O)N([C@H](C)CO)C[C@H](C)[C@H](CN(C)C(=O)Nc2cccc4ccccc24)OCCCC[C@@H](C)O3)cc1 | inactive
C[C@@H]1CN([C@@H](C)CO)C(=O)Cc2cc(NC(=O)Nc3cccc4ccccc34)ccc2O[C@@H]1CN(C)C(=O)Nc1cccc2ccccc12 | inactive
C[C@@H]1CCCCO[C@@H](CN(C)S(=O)(=O)c2ccccc2)[C@H](C)CN([C@H](C)CO)C(=O)c2cc(NS(C)(=O)=O)ccc2O1 | inactive
C[C@H](CO)N1C[C@H](C)[C@H](CN(C)Cc2ccc(C(F)(F)F)cc2)Oc2ccc(NC(=O)Cc3ccccc3)cc2CC1=O | active
Cc1noc(C)c1S(=O)(=O)N(C)C[C@@H]1Oc2ccc(NS(=O)(=O)c3cccs3)cc2CC(=O)N([C@H](C)CO)C[C@@H]1C | inactive
COc1ccc(S(=O)(=O)N(C)C[C@@H]2OCCCC[C@H](C)Oc3ccc(NC(=O)Nc4ccc(F)cc4)cc3C(=O)N([C@H](C)CO)C[C@@H]2C)cc1 | inactive
C[C@@H]1CN([C@@H](C)CO)C(=O)c2cccc(NC(=O)Nc3cccc4ccccc34)c2O[C@@H]1CN(C)S(=O)(=O)c1cccs1 | inactive
O=C(C[C@H]1C[C@H]2c3cc(NS(=O)(=O)c4ccc(F)cc4)ccc3O[C@H]2[C@H](CO)O1)NCc1cccnc1 | inactive
COc1cccc(S(=O)(=O)N2C[C@H](O)COC[C@@H]3O[C@H](CC(=O)NCCCN4CCOCC4)CC[C@H]32)c1 | inactive
CO[C@@H]1CN(C)C(=O)c2ccc(NC(=O)Nc3ccccc3F)cc2OC[C@H](C)N(Cc2ccccc2C(=O)O)C[C@H]1C | inactive
COc1ccc(C#Cc2cnc3c(c2)C(=O)N([C@@H](C)CO)C[C@H](C)[C@H](CN(C)C(=O)CC2CC2)O3)cc1 | inactive
CN1CCN(C(=O)C[C@H]2CC[C@H]3[C@H](COc4ccc(NC(=O)C5CCCCC5)cc4C(=O)N3C)O2)CC1 | inactive
CC(C)C#Cc1ccc2c(c1)O[C@H](CN(C)S(=O)(=O)c1cn(C)cn1)[C@@H](C)CN([C@@H](C)CO)S2(=O)=O | inactive
COCC(=O)N(C)C[C@@H]1Oc2cc(-c3ccc(C#N)cc3)ccc2S(=O)(=O)N([C@@H](C)CO)C[C@H]1C | inactive
O=C(C[C@H]1CC[C@H]2[C@@H](COC[C@@H](O)CN2S(=O)(=O)c2cccc(F)c2)O1)NCc1ccncn1 | inactive
CN(C)CCCN1c2ccccc2Sc2ccc(Cl)cc21.Cl | active
